MCF10A rereplic – A quantitative high throughput screen for small molecules that induce DNA re-replication in MCF 10a normal breast cells; MCF 10A DNA re-replication, Hoechst nuclear intensity, 48 h; Potency, µM (top dose mostly 46.1 µM), most hits filed as activators; 350,000 tested, 2.9% active; AID 624296, 2012; note: nearly all actives have a fitted effect of over 50% in size
KB-V1 cytotox – qHTS assay for MDR1-selective chemotherapeutics: Primary screen using the drug-selected MDR subline cells KB-V1; AID 1347076, 2019; 400,000 tested, 3.4% active; Potency, µM (series often up to 46.1 µM), most hits filed as cytotoxic; KB-V1 MDR cells viability, CellTiter-Glo, 72 h; note: nearly all actives have a fitted effect of over 60% in size
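qHTS viability screen in drug-selected KB-V1 MDR cells: 72 h compound treatment at 37 degrees C, ATP luminescence end point.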
KB-3-1 tox – qHTS assay for MDR1-selective chemotherapeutics: Primary screen using the parental adenocarcinoma cell KB-3-1; Potency, µM (titrated, usually from 46.1 µM), actives largely listed as cytotoxic; 400,000 tested, 1.4% active; KB-3-1 viability, CellTiter-Glo ATP luminescence, 72 h; note: nearly all actives have a fitted effect of over 60% in size
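Here the drug-naive KB-3-1 line serves as comparator for MDR sub-line selectivity; cells received compound titrations, 72 h at 37 °C, then CellTiter-Glo readout.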
ELG1 DNA repair – qHTS screen for small molecules that inhibit ELG1-dependent DNA repair in human embryonic kidney (HEK293T) cells expressing luciferase-tagged ELG1; HEK293T ELG1-luciferase reporter, luminescence, 16 h; DNA damage induced by 5-fluorouridine; 330,000 tested, 2.3% active; Potency, µM (highest dose often 46.1 µM), actives largely listed as inhibitors; AID 504467, 2011; note: nearly all actives have a fitted effect of over 55% in size
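Luminescence from the luciferase reporter, measured 30 min after ONE-Glo reagent at room temperature, was the read-out. Beforehand, 2,000 cells per well were exposed for 16 hr at 37 °C to 5-fluorouridine together with compound or vehicle.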
SW480 rerep – A quantitative high throughput screen for small molecules that induce DNA re-replication in SW480 colon adenocarcinoma cells. SW480 DNA re-replication, Hoechst DNA content imaging, 48 h. 340,000 tested, 1.8% active. AID 624297, 2012. Potency, µM (highest dose often 46.1 µM), actives largely listed as activators; note: nearly all actives have a fitted effect of over 55% in size
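250 cells/well; 23 nL cpd via pin tool; 48 hr, 37 C, 5% CO2; Hoechst 40 min; imager read of total nuclear intensity, ex 405/em 500-530 nm.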
A number is an active result; n = inactive; u = inconclusive; x = no result shown; ! = not active in a repeat; [ ] = remark or other dose. Shown are actives, neighbours in structure and some others; about 8.1% of the full set was active somewhere. Calls come from the whole dose curve; as a rule, active = well fitted curve in the direction sought with a large enough effect; inconclusive = small, poorly fitted or top-dose-only effect, or another doubt; inactive = no such curve, though single readings can be large; an effect the other way counts as inactive or inconclusive.

SMILES | MCF10A rereplic | KB-V1 cytotox | KB-3-1 tox | ELG1 DNA repair | SW480 rerep
Nc1nc(SCC(=O)N2CCCC2)[nH]c(=O)c1-c1ccccc1 | n[9.22 µM] | n | n | n | n[9.22 µM]
Cc1ccccc1CSc1nc2n(n1)C(c1cccs1)C1=C(CCCC1=O)N2 (configuration not stated) | 26µM | u | n | n | u
COc1cc(OC)cc(C(=O)NC(=S)Nc2ccc(Cl)c(C(=O)O)c2)c1 | n | n | n | n | n
Cc1ccc(C(=O)NC(=S)NCc2cccnc2)cc1C | n | u | n | n | n
CCCCCC#CCN1CCN(C23CC4CC(CC(C4)C2)C3)CC1 | n | n | n | n | n
CC(=O)N1N=C(c2c(-c3ccccc3)c3cc(C)ccc3[nH]c2=O)CC1c1ccco1 (configuration not stated) | u | n | n | 23.1µM | n
Cn1nccc1C(=O)Nc1sc2c(c1C#N)CCCC2 | n | n | n | n | n
O=C(CSCc1ccccc1)N/N=C/c1ccc(OCC(=O)N2CCCCC2)cc1 | n | 21µM | n | n | n
CC1(C)CC(=O)/C(=C(\O)CCCN2C(=O)c3ccccc3C2=O)C(=NCCO)C1 | n | n | n | n | n
N#C/C(=C\c1cc2ccccc2nc1N1CCOCC1)C(=O)Nc1ccc(N2CCOCC2)cc1 | n | u | n | 12µM | n
Cc1ccccc1NC(=O)C1CC(=O)N(c2ccc3c4c(cccc24)CC3)C1 (configuration not stated) | n | n | n | n | n
COc1ccc(OC)c(NC(=O)CCn2c(=S)[nH]c3ccccc3c2=O)c1 | n | n | n | n | n
COC(=O)c1cccc(NC(=O)/C=C/c2ccc([N+](=O)[O-])cc2)c1 | n | n | n | u | n
CC(=O)c1ccc(N/N=C(/C(N)=O)C2=NC(C)(C)Cc3ccccc32)cc1 | u | 12µM | n | 21µM | u
CC(C)CC(NC(=O)c1ccc(Cl)cc1)C(=O)OCC(=O)c1ccc2c(c1)NC(=O)CO2 (configuration not stated) | u | n | 7.3µM | u | u
CC(NC(=O)COc1ccc(-c2nnco2)cc1)c1ccc(Cl)cc1Cl (configuration not stated) | n | 21µM | u | u | x
O=C1NC2(CCCCC2)C(=O)N1CC(=O)N1CCc2ccccc21 | n | n | n | n | n
Cc1noc(C)c1S(=O)(=O)N1CCCC(C(=O)NCCc2ccccc2)C1 (configuration not stated) | n | n | n | n | u
O=C(CN(C(=O)Cn1nnc(-c2ccccc2F)n1)c1cccc2c1CCCC2)NCc1ccccc1 | n | 10µM | n | u | n
O=S(=O)(NCc1ccccc1)c1ccc(-c2cnc(C3CC3)o2)cc1 | u | 15µM! | 18µM! | u | n
COc1cccc(NC(=O)CN(C)C(=O)CCNC(=O)c2ccccc2Cl)c1 | n | n | n | n | n
CC(C)(C)c1nn2cnnc2n(/N=C/c2ccc(O)cc2)c1=O | n | n | n | n | n
O=C(Nc1nc2ccc(F)cc2s1)c1cccc(S(=O)(=O)N2CCc3ccccc32)c1 | n | 2.91µM | u | u | n
CCOC(=O)c1nnn(-c2nonc2N)c1CN1CCc2ccccc2C1 | n | u | n | n | n
CSCCC1NC2(C(=O)Nc3c(Cl)cccc32)[C@@H]2C(=O)N(C3CCCC3)C(=O)[C@H]12 (some centres not stated) | n | n | n | u | n
SMILES | MCF10A rereplic | KB-V1 cytotox | KB-3-1 tox | ELG1 DNA repair | SW480 rerep
N#CC(=C(O)COC(=O)c1ccc2c(c1)OCCO2)c1nc2ccccc2[nH]1 | u | n | n | x | u
Fc1ccc(/C=C2\CCCC3=C2Nc2ncnn2C3c2ccc(F)cc2)cc1 (configuration not stated) | 5.8µM | u | 21µM | 4.6µM | 23µM
COc1ccc(CC(=O)Nc2nn(C)c3nc4c(C)cccc4cc23)cc1 | 3.3µM | n | n | n | u
CSc1ccc(Cl)c(C(=O)N2CCOc3ccccc32)c1 | n | n | n | 9.2µM | u
O=C(NCCN1CCOCC1)c1cc2c(=O)n3ccccc3nc2n1Cc1ccccc1 | 16.4µM | n | n | n | 20.6µM
CCOC(=O)c1sc2nc(CC(=O)OC)nc(N3CCN(c4ccc(OC)cc4)CC3)c2c1C | n | u | n | u | n
S=C(NCc1ccccc1)Nc1cccc2cnccc12 | n | u | n | 2.06µM | n
C[C@H](CO)N1C[C@H](C)[C@@H](CN(C)S(=O)(=O)c2cccs2)Oc2ccc(NS(=O)(=O)c3ccccc3)cc2C1=O | n | n | n | 9.2µM | n
O=C(c1ccc(S(=O)(=O)Nc2ccccc2)cc1)N1CCC1 | n | n | n | n | 15µM
c1ccc(Oc2c3ccccc3nc3ccccc23)cc1 | 18µM | u | u | n | u
COc1cc2sc3cc(NCc4ccc5c(c4)OCO5)ccc3c(=O)c2cc1OC | n | n | n | u | u
O=C1NCCc2c1[nH]c1ccc([N+](=O)[O-])cc21 | n | 0.92µM | 1.64µM | u | n
COc1cccc(CCNC(=O)C2CCCN(c3ncnc4c3nc3n4CCCCC3)C2)c1OC (configuration not stated) | n | n | n | 7.3µM | u
COc1ccc(-n2nc(C(=O)NCC(=O)Nc3cc(OC)c(OC)c(OC)c3)c3ccccc3c2=O)cc1OC | n | n | n | 2.31µM | n
COC(=O)c1ccccc1OCCOCCOc1cccc2ccc(C)nc12 | n | u | n | u | n
CCCCCCCCN1C(=O)[C@H](CC(=O)N2CCSCC2)C[C@@]2(C(=O)OCC)CCCC=C12 | x | 23µM | u | x | x
COC(=O)Cc1ccc(NC(=O)C(c2ccccc2)c2ccccc2)cc1 | n | 8.2µM | n | n | n
CCOC(=O)c1[nH]ncc1CN1CCCC(C(=O)c2cccc(OC(C)C)c2)C1 (configuration not stated) | n | n | n | n | n
Cc1ccc(C)c(S(=O)(=O)NCc2ccc(C(=O)N3CCN(c4ccccc4)CC3)cc2)c1 | n | u | n | u | n
CC(=O)Oc1ccc(C(=O)Nc2cccc(NC(=O)c3ccco3)c2)cc1 | 6.51µM | n | n | n | n
COC(=O)c1ccc(S(=O)(=O)NCc2ccc(OC)cc2)n1C | n | n | n | n | n
COc1ccccc1OCCCCCc1c(C)n[nH]c1C | n | 4.6µM | u | u | n
CS(=O)(=O)c1ccc2nc(NC(=O)c3ccccc3Br)sc2c1 | n | n | n | u | n
CC(C)(C)c1cc[n+](C2=C([O-])c3ccccc3C(=O)/C2=N\S(=O)(=O)c2ccccc2)cc1 | n | n | n | 15µM | u
O=C(Nc1ccc(F)cc1)C(c1ccccc1)N1CCN(S(=O)(=O)c2c(F)cccc2F)CC1 (configuration not stated) | n | n | n | n | n
O=C(NCC1CCCO1)C(=O)NCC(c1ccco1)N1CCN(c2ccc(F)cc2)CC1 (configuration not stated) | n | 8.2µM | n | n | n
Cc1cc(N2CCOCC2)n2nc(-c3cccc(F)c3)cc2n1 | u | u | n | n | n
CC1(C)CCC(=O)N2CC[C@H]3C[C@H](OC(=O)Nc4ccc(Br)cc4)C[C@@H]1[C@H]32 | n | n | n | u | u
